# In PubChem BioAssay AID602430 (NMMLSC, 2012):
# Some of the results follow. Unmarked numbers belong to inactive results.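 Rule for the calls: active = repeat-averaged ratio response below 75% of DMSO, the collection mean minus 3 SD; inactive = the rest.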
# Target: ATP-binding cassette sub-family B member 6 (Homo sapiens) (UniProt Q9NP58)
# Assay: blockers of ABCB6-driven porphyrin uptake – K562-ABCB6 cells, flow cytometry, cherry pick 1, confirmation (AID 602430);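 note: median porphyrin fluorescence at 575 nm with 488 nm excitation from mitochondria; lower ratio means less porphyrin signal so ABCB6 inhibition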
# Conditions: K562-ABCB6 porphyrin accumulation, 1 h, at 10 µM, stronger effect = lower value
# ATP-binding cassette sub-family B member 6 (Homo sapiens), sequence (Q9NP58 whole entry, looked up): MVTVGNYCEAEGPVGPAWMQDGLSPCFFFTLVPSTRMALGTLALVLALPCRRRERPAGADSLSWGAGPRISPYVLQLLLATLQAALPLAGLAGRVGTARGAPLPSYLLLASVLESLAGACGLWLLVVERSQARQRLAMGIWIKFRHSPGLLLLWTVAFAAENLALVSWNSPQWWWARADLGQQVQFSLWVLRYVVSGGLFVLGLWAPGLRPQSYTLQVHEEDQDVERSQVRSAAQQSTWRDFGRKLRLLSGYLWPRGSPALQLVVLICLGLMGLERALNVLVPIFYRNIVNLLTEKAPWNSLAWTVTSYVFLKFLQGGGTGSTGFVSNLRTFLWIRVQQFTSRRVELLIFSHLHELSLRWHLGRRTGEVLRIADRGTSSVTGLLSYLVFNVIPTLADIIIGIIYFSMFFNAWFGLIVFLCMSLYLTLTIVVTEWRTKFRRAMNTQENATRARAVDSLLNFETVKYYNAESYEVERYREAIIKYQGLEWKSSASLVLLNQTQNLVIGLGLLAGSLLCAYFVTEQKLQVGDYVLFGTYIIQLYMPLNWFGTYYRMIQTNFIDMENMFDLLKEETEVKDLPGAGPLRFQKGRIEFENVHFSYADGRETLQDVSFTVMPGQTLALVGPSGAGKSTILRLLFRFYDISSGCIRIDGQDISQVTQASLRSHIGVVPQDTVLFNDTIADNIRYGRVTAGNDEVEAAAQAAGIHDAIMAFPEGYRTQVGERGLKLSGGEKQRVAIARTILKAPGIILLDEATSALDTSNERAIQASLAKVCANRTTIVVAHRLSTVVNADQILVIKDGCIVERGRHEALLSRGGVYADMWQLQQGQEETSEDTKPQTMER
row,SMILES,ratio response (% of DMSO) [%]
1,O=C1CCCC2=C1C(c1cccs1)n1nc(SCc3ccccc3)nc1N2 (centres undefined),102
2,COc1cccc(N(CC(=O)N2CCc3ccccc3C2)S(C)(=O)=O)c1,100
3,Cc1ccccc1OCC(=O)Nc1nnc(S(=O)(=O)N2CCCC2)s1,101
4,Cc1nn(-c2ccccc2)c(C)c1C(=O)OCC(=O)NC(=O)NC1CCCCC1,97
5,Cc1cc(C)cc(NC(=O)NCc2ccccn2)c1,96
6,CC1(C)Cc2c(C#N)c(SCc3nc4ccccc4[nH]3)nc(N3CCOCC3)c2CO1,96
7,COC(=O)CNC(=O)c1cc(-c2ccncc2)nc2ccccc12,101
8,OCCC1CN(Cc2cnc(-c3ccccc3)s2)CCN1CCc1ccccc1 (centres undefined),102
9,Cc1ccc(NC(=O)N2CCC(c3nc4c(nnn4Cc4c(F)cccc4Cl)c(=O)[nH]3)CC2)cc1,98
10,O=C(Cc1cccs1)NCc1cccc(C(F)(F)F)c1,103
11,COc1ccc(CCNS(=O)(=O)c2ccc(F)cc2)cc1OC,101
12,COc1ccccc1C(=O)C(O)c1ccccc1OC (centres undefined),102
13,CC(C)C(=O)NCC(c1cccs1)S(=O)(=O)c1ccc(F)cc1 (centres undefined),100
14,O=C(c1ccc(Cl)cc1)c1cnc(Nc2ccccc2)s1,102
15,COc1cc2[nH]c(=S)n(Cc3ccc(F)cc3)c(=O)c2cc1OC,100
16,CCS(=O)(=O)N1CCC(N2CCN(c3ccccc3)CC2)CC1,103
17,Cc1ccc(Cl)cc1N1CCN(C(=O)c2cccc3c(=O)c(C)c(-c4ccccc4)oc23)CC1,102

row,SMILES,ratio response (% of DMSO) [%]
1,COc1ccc(CCNC2=C(Cl)C(=O)N(Cc3ccccc3)C2=O)cc1OC,100
2,CCC(=O)N1CCCC1(C)C(=O)Nc1ccc2c(c1)CCN2C(C)=O (centres undefined),99
3,Cc1cccc(N2CCN(C(=O)CCS(=O)(=O)c3ccc4c(c3)NC(=O)C(C)S4)CC2)c1C (centres undefined),96
4,Cc1ccc2nc3c(cc(C(=O)NCCc4ccccc4)c(=N)n3CC3CCCO3)c(=O)n2c1 (centres undefined),102
5,Cc1cccc(CS(=O)(=O)c2ncc(Cl)c(C(=O)Nc3ccc(F)cc3)n2)c1,89
6,CCCOC(=O)C1=C(C)NC2=C(C(=O)C(C(=O)OC)C(C)C2)C1c1ccc(N(C)C)cc1 (centres undefined),100
7,O=C(Nn1cnc2ccccc2c1=O)c1ccc(F)cc1Cl,93
8,Cc1ccccc1NC(=O)C(C)OC(=O)CCC(=O)N(CC(C)C)c1c(N)n(CC(C)C)c(=O)[nH]c1=O (centres undefined),101
9,CC(C(=O)Nc1ccc(F)c(F)c1F)N1CCCCCC1 (centres undefined),101
10,CC1(C(=O)NS(=O)(=O)c2cccc(F)c2)CCN1C(=O)Cc1cc(F)ccc1F (centres undefined),97
11,Cc1cccc(NC(=O)c2nc(S(=O)(=O)Cc3ccccc3)ncc2Cl)c1,90
12,O=C(NCCSc1ncc(-c2ccccc2)[nH]1)c1ccco1,102
13,CCn1c(COc2ccccc2)nnc1SCC(=O)Nc1ccc2c(c1)OCCO2,97
14,CCOc1ccc(NC(=O)CC2NCCNC2=O)cc1 (centres undefined),100
15,CCOC(=O)N1CCN(C(=O)CN(C2CCCCC2)S(C)(=O)=O)CC1,101
16,O=C(COc1ccc(-n2cnnn2)cc1)Nc1ccccc1Cl,99
17,Cc1ccc(SCC(=O)Nc2ncc(C)s2)cc1,103
